In PubChem BioAssay (EPA / NIEHS) one finds outcome and AC50 data, which are given here for 3 compounds.

The structures appear in SMILES notation. Calls of active or inactive are those of the source. How the source made its calls: active means hit-call score of the fitted dose curve at least 0.9, where 1 is the maximum; inactive means score below 0.9.

Settings in all cases: mRNA level, 48 h; actives raise or lower the signal
Read-out in assay [1]: Insulin-like growth factor-binding protein 1 (IGFBP1), IGFBP1 (gene 3484)
The assay is described as follows: LTEA_HepaRG_IGFBP1: Life Technologies and Expression Analysis (LTEA) Assay for Insulin-like growth factor-binding protein 1 (IGFBP1) using HepaRG (AID 2283508). The essentials:
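Differentiated human HepaRG cells in serum-free induction medium were exposed in duplicate for 48 h to eight concentrations, top 100 uM with half-log dilutions, in 0.5% DMSO. Transcript levels came from qRT-PCR normalised to ACTB, GAPDH and POLR2A, fitted bidirectionally against DMSO.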

Read-out in assay [2]: Interleukin 6 (IL6), IL6 (gene 3569)
Put plainly: LTEA_HepaRG_IL6: Life Technologies and Expression Analysis (LTEA) Assay for Interleukin 6 (IL6) using HepaRG (AID 2283509). The essentials: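 HepaRG cells exposed in duplicate for 48 h to eight half-log concentrations, top 100 uM, in 0.5% DMSO serum-free induction medium. mRNA measured by qRT-PCR, normalized to ACTB, GAPDH and POLR2A. Bidirectional fit versus DMSO.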

Read-out in assay [3]: Interleukin 6 Receptor (IL6R), IL6R (gene 3570)
Put plainly: LTEA_HepaRG_IL6R: Life Technologies and Expression Analysis (LTEA) Assay for Interleukin 6 Receptor (IL6R) using HepaRG (AID 2283510).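 On AC50: TaqMan qRT-PCR signal normalized to ACTB GAPDH and POLR2A housekeeping genes.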 The essentials:
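Concentration-response in human liver HepaRG cells: eight concentrations from 100 uM downward by half-logs, 48 h exposure, 0.5% DMSO vehicle. IL6R mRNA change measured by qRT-PCR and fitted in both directions relative to vehicle.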

Read-out in assay [4]: Potassium channel subfamily K member 1 (KCNK1), KCNK1 (gene 3775)
Put plainly: LTEA_HepaRG_KCNK1: Life Technologies and Expression Analysis (LTEA) Assay for Potassium channel subfamily K member 1 (KCNK1) using HepaRG (AID 2283511). The essentials:
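Differentiated HepaRG cells, 48 h exposure in serum-free induction medium with 0.5% DMSO; 8 concentrations, half-log from 100 uM, duplicate. KCNK1 mRNA by qRT-PCR, normalized to ACTB, GAPDH, POLR2A; bidirectional fit vs DMSO.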

Read-out in assay [5]: Keratin 19 (KRT19), KRT19 (gene 3880)
The assay is described as follows: LTEA_HepaRG_KRT19: Life Technologies and Expression Analysis (LTEA) Assay for Keratin 19 (KRT19) using HepaRG (AID 2283512). The essentials: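 Differentiated human HepaRG cells, plated 48 h, were exposed in duplicate for 48 h in serum-free induction medium to eight half-log concentrations up to 100 uM in 0.5% DMSO. KRT19 mRNA was quantified by qRT-PCR, normalized to ACTB, GAPDH and POLR2A, and fitted bidirectionally versus DMSO.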

Read-out in assay [6]: JUN Transcription Factor, JUN (gene 3725)
The assay is described as follows: LTEA_HepaRG_JUN: Life Technologies and Expression Analysis (LTEA) Assay for JUN Transcription Factor using HepaRG (AID 2283513). The essentials:
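Human HepaRG liver cells receive test chemicals in 0.5% DMSO for 48 h across an eight-point range topping at 100 uM. Expression changes in JUN are scored in both directions against the DMSO vehicle.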

Read-out in assay [7]: Lipase C (LIPC), LIPC (gene 3990)
The assay is described as follows: LTEA_HepaRG_LIPC: Life Technologies and Expression Analysis (LTEA) Assay for Lipase C (LIPC) using HepaRG (AID 2283514). The essentials:
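HepaRG cells, 48 h after plating, treated in duplicate for 48 h in serum-free induction medium over 8 half-log concentrations from 100 uM, 0.5% DMSO. LIPC mRNA by TaqMan qRT-PCR normalized to ACTB/GAPDH/POLR2A; bidirectional fit versus DMSO.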

Read-out in assay [8]: Lipoprotein lipase (LPL), LPL (gene 4023)
Put plainly: LTEA_HepaRG_LPL: Life Technologies and Expression Analysis (LTEA) Assay for Lipoprotein lipase (LPL) using HepaRG (AID 2283515). The essentials:
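Differentiated HepaRG cells, plated 48 h, then exposed 48 h in serum-free induction medium to 8 concentrations (top 100 uM, half-log steps) in 0.5% DMSO, duplicate. LPL mRNA measured by qRT-PCR, normalized to ACTB, GAPDH and POLR2A.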

Read-out in assay [9]: MicroRNA 122 (MIR122), gene 406906
The assay is described as follows: LTEA_HepaRG_MIR122: Life Technologies and Expression Analysis (LTEA) Assay for MicroRNA 122 (MIR122) using HepaRG (AID 2283516). Further: the transcript read is the microRNA miR-122. The essentials:
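HepaRG, 48 h exposure, 8-pt half-log from 100 uM, 0.5% DMSO; TaqMan qRT-PCR; bidirectional fit vs DMSO.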

Read-out in assay [10]: matrix metalloproteinase-10 (MMP10), MMP10 (gene 4319)
The assay is described as follows: LTEA_HepaRG_MMP10: Life Technologies and Expression Analysis (LTEA) Assay for matrix metalloproteinase-10 (MMP10) using HepaRG (AID 2283517). The essentials:
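Differentiated HepaRG cells in serum-free induction medium exposed 48 h in duplicate to 8-point half-log series up to 100 uM in 0.5% DMSO. mRNA quantified by qRT-PCR, normalised to ACTB, GAPDH, POLR2A; bidirectional fit versus DMSO.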

Read-out in the next assay: MYC, MYC (gene 4609)
The assay is described as follows: LTEA_HepaRG_MYC: Life Technologies and Expression Analysis (LTEA) Assay for MYC using HepaRG (AID 2283518). The essentials:
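Differentiated human HepaRG cells, plated 48 h then switched to serum-free induction medium, were exposed in duplicate for 48 h to 8-point half-log series up to 100 uM in 0.5% DMSO. MYC mRNA measured by qRT-PCR, normalized to ACTB/GAPDH/POLR2A.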

Read-out in assay [11]: matrix metalloproteinase-3 (MMP3), MMP3 (gene 4314)
Put plainly: LTEA_HepaRG_MMP3: Life Technologies and Expression Analysis (LTEA) Assay for matrix metalloproteinase-3 (MMP3) using HepaRG (AID 2283519). The essentials:
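HepaRG cells (~100,000/well) in serum-free induction medium were dosed in duplicate for 48 h with an 8-point half-log series from 100 uM, 0.5% DMSO. MMP3 mRNA was quantified by Fluidigm TaqMan qRT-PCR, normalized to three housekeeping genes.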

Read-out in assay [12]: Paternally Expressed 10 (PEG10), PEG10 (gene 23089)
The assay is described as follows: LTEA_HepaRG_PEG10: Life Technologies and Expression Analysis (LTEA) Assay for Paternally Expressed 10 (PEG10) using HepaRG (AID 2283520).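 On AC50: PEG10 transcript by qRT-PCR normalised to ACTB GAPDH and POLR2A.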 The essentials:
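Chemicals tested on HepaRG cells for 48 h, highest concentration 100 uM. PEG10 expression assessed by qRT-PCR relative to DMSO control.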

Read-out in assay [13]: Nuclear factor NF-kappa-B p105 subunit (Homo sapiens) (UniProt P19838)
The assay is described as follows: LTEA_HepaRG_NFKB1: Life Technologies and Expression Analysis (LTEA) Assay for Nuclear Factor Kappa B Subunit 1 (NFKB1) using HepaRG (AID 2283521).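 Further: TaqMan qRT-PCR transcript normalised to ACTB GAPDH and POLR2A housekeeping genes.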 The essentials:
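Differentiated human HepaRG cells were exposed for 48 h in serum-free induction medium to eight concentrations (top 100 uM, half-log steps, 0.5% DMSO), in duplicate. NFKB1 mRNA was measured by TaqMan qRT-PCR, normalized to ACTB/GAPDH/POLR2A, and fitted bidirectionally against DMSO.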

Read-out in assay [14]: Protein phosphatase 2A (PPP2R4), PTPA (gene 5524)
Put plainly: LTEA_HepaRG_PPP2R4: Life Technologies and Expression Analysis (LTEA) Assay for Protein phosphatase 2A (PPP2R4) using HepaRG (AID 2283522). The essentials: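 Gene-expression endpoint in HepaRG hepatic cells: 48 h treatment across eight half-log concentrations up to 100 uM in 0.5% DMSO. PPP2R4 mRNA by qRT-PCR, normalized to three endogenous control genes.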

Read-out in assay [15]: Phosphatase and tensin (PTEN), PTEN (gene 5728)
The assay is described as follows: LTEA_HepaRG_PTEN: Life Technologies and Expression Analysis (LTEA) Assay for Phosphatase and tensin (PTEN) using HepaRG (AID 2283523). The essentials: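 HepaRG cells, 48 h after plating, exposed in duplicate for 48 h in serum-free induction medium to 8 half-log concentrations up to 100 uM (0.5% DMSO). PTEN mRNA by qRT-PCR, normalized to ACTB, GAPDH, POLR2A; bidirectional fit versus DMSO.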

Read-out in assay [16]: solute carrier (SLC22A1), SLC22A1 (gene 6580)
Put plainly: LTEA_HepaRG_SLC22A1: Life Technologies and Expression Analysis (LTEA) Assay for solute carrier (SLC22A1) using HepaRG (AID 2283524). The essentials: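 Differentiated human HepaRG cells in serum-free induction medium, exposed 48 h in duplicate to 8-point half-log series from 100 µM top in 0.5% DMSO. SLC22A1 mRNA by TaqMan qRT-PCR normalized to ACTB, GAPDH, POLR2A; bidirectional fit versus DMSO.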

Read-out in assay [17]: Pyruvate Dehydrogenase Kinase 4 (PDK4), PDK4 (gene 5166)
Put plainly: LTEA_HepaRG_PDK4: Life Technologies and Expression Analysis (LTEA) Assay for Pyruvate Dehydrogenase Kinase 4 (PDK4) using HepaRG (AID 2283525). The essentials:
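HepaRG cells plated 48 h, then switched to serum-free induction medium and exposed in duplicate for 48 h to 8 half-log concentrations from 100 uM in 0.5% DMSO. PDK4 mRNA measured by qRT-PCR, normalized to ACTB, GAPDH and POLR2A; bidirectional fit versus DMSO.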

Read-out in assay [18]: NAD(P)H dehydrogenase [quinone] 1 (NQO1), NQO1 (gene 1728)
Put plainly: LTEA_HepaRG_NQO1: Life Technologies and Expression Analysis (LTEA) Assay for NAD(P)H dehydrogenase [quinone] 1 (NQO1) using HepaRG (AID 2283526). The essentials:
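Human HepaRG hepatic cells received chemicals for 48 h in serum-free induction medium with 0.5% DMSO, up to 100 uM. Expression was assessed by TaqMan qRT-PCR against housekeeping controls and fitted bidirectionally against DMSO.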

Read-out in assay [19]: Nuclear factor erythroid 2-related factor 2 (Homo sapiens) (UniProt Q16236)
The assay is described as follows: LTEA_HepaRG_NFE2L2: Life Technologies and Expression Analysis (LTEA) Assay for Nuclear factor erythroid 2-related factor 2 (NFE2L2) Transcription Factor using HepaRG (AID 2283527).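 Further: TaqMan qRT-PCR transcript level normalised to ACTB GAPDH and POLR2A housekeeping genes.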 The essentials:
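Differentiated human HepaRG cells, serum-free induction medium, exposed 48 h in duplicate to eight half-log concentrations up to 100 uM in 0.5% DMSO. NFE2L2 mRNA by Fluidigm TaqMan qRT-PCR, normalised to ACTB, GAPDH, POLR2A; bidirectional change versus DMSO.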

Sequence of Nuclear factor NF-kappa-B p105 subunit (Homo sapiens) (P19838 whole entry, looked up): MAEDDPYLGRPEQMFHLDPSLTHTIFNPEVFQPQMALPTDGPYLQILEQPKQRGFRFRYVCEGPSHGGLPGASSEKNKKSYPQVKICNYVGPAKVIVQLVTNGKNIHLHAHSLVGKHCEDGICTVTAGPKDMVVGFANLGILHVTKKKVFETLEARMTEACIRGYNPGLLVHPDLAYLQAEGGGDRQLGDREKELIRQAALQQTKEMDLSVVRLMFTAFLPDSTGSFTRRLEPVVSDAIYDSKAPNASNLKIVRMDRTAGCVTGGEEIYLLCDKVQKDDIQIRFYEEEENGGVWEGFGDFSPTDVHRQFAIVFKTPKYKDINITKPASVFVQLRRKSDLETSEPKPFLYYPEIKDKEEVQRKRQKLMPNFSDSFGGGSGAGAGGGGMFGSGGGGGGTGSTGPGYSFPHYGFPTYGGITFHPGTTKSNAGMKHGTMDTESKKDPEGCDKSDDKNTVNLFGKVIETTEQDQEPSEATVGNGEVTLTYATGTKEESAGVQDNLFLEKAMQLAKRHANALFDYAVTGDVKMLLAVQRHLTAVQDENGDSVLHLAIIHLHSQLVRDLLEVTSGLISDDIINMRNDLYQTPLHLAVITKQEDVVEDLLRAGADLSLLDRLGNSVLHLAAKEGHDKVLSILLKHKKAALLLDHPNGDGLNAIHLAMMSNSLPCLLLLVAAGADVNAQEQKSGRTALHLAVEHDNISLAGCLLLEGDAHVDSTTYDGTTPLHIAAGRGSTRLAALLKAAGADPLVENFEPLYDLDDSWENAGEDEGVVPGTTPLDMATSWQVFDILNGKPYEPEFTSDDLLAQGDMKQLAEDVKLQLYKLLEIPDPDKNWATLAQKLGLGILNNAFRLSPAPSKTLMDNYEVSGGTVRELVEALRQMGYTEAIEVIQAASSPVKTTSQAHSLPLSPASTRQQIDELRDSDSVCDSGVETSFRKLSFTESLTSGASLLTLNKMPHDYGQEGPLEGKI
Sequence of Nuclear factor erythroid 2-related factor 2 (Homo sapiens) (Q16236 whole entry, looked up): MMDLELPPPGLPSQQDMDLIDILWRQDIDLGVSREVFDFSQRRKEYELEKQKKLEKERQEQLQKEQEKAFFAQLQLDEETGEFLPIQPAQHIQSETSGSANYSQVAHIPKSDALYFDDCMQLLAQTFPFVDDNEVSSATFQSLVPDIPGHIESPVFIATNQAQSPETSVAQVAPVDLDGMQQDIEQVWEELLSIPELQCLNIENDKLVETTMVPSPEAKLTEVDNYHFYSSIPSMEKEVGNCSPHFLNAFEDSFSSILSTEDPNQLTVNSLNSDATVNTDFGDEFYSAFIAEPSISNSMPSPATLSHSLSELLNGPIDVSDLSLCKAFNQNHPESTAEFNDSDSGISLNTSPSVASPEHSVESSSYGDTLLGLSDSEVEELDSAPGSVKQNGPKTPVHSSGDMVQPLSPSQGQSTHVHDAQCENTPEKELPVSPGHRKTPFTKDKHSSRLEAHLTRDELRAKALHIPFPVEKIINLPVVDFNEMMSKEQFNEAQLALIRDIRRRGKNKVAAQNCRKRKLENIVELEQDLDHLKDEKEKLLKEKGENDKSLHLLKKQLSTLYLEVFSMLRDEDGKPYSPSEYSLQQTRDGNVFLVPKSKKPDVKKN

Consider `COS(=O)(=O)OC`, for which the result in assay [1], in assay [2], in assay [3], in assay [4], in [5] and in [6] was inactive. The outcome in assay [7] is “inactive”; in assay [8], “inactive”; in assay [9], “inactive”; in assay [10] it was “inactive”; with MYC, MYC (gene 4609), “inactive”; in [11] it was “inactive”. The outcome in [12], in assay [13], in assay [14], in [15], in assay [16] and in [17] was inactive. Besides, the call in [18] and in assay [19] was inactive.

As usually defined, the AC50 is the midpoint of the concentration-response curve, whichever way the signal moves. As to `ClC1=C(Cl)[C@]2(Cl)[C@@H]3[C@H]4C[C@H]([C@@H]5O[C@H]45)[C@@H]3[C@@]1(Cl)C2(Cl)Cl`, the outcome in assay [1], in assay [2], in [4], in assay [5], in assay [6] and in assay [8] was inactive. Moreover, the compound was classed as inactive in [10], in assay [11], in assay [12], in assay [13], in assay [14] and in [15]. Besides, the call in [17], in assay [18] and in assay [19] was inactive. Further, the concentration at half-maximal activity (AC50) in assay [3] is 9.92 µM (active); in [7], 50 µM (active); in assay [9], 31.6 µM (active); with MYC, MYC (gene 4609), 11 µM (active); in assay [16], 31.7 µM (active).

For the compound `CC(C)(c1ccccc1)c1ccc(O)cc1`, the outcome in assay [1], in assay [2], in assay [3], in assay [4], in assay [5] and in assay [6] was inactive. Also, the outcome in [8] was “inactive”; in assay [9] it was “inactive”; in [10], “inactive”; with MYC, MYC (gene 4609), “inactive”; in [11] it was “inactive”; in assay [13] it was “inactive”. In addition, the call in assay [14], in [15], in assay [17] and in assay [18] was inactive. In addition, the results for the AC50 in assay [7], in assay [12] and in assay [16] were 83.6 µM (active), 84.7 µM (active) and 50 µM (active), respectively.
